PubChem BioAssay (EPA / NIEHS)
Activity calls are given as the source filed them. The calls were made as follows: active = hit-call score of the fitted dose curve at least 0.9, where 1 is the maximum; inactive = score below 0.9.

Tests used:
[1] = molecular target: Bile acid receptor (Homo sapiens) (UniProt Q96RI1); experiment: ATG_IR1_CIS: Attagene CIS-FACTORIAL HepG2 Assay for human Nuclear Receptor Subfamily 1 Group H Member 4 (NR1H4), IR1 submotif (AID 2282946); conditions: IR1 reporter transcription, actives raise or lower the signal
How it was run: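 HepG2 cells transiently transfected with multiple cis-promoter-driven reporter units to measure endogenous transcription factor activity; 24 h exposure. Reporter mRNA read by RT-PCR, FAM labelling, HpaI digestion and capillary electrophoresis. Bidirectional fit versus DMSO.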

[2] = ATG_GRE_CIS: Attagene CIS-FACTORIAL HepG2 Assay for human Glucocorticoid Response Elements (GRE) (AID 2282947); conditions: HepG2 GRE cis-reporter, Attagene multiplex mRNA; actives raise or lower the signal
How it was run: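 Endogenous transcription factor activity is read through cis-element reporter constructs transiently transfected into HepG2 cells. After 24 h treatment, labelled RT-PCR products are resolved by capillary electrophoresis; DMSO sets baseline for bidirectional curve fitting.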

[3] = ATG_ISRE_CIS: Attagene CIS-FACTORIAL HepG2 Assay for human Interferon Regulatory Factor 1 (IRF1) binding to an Interferon-Stimulated Response Element (ISRE) (AID 2282948); conditions: HepG2 ISRE cis-reporter (Attagene), mRNA transcription readout; actives raise or lower the signal
How it was run: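 Quantitation relies on labelled RT-PCR fragments separated by capillary electrophoresis. Human HepG2 cells bearing cis-promoter reporter constructs were treated 24 h; DMSO served as baseline for bidirectional fitting.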

[4] = ATG_M_32_CIS: Attagene CIS-FACTORIAL HepG2 Assay for M32 Transcription Factor (Internal Marker) (AID 2282949); conditions: HepG2 Attagene cis-factorial M32 reporter, mRNA; actives raise or lower the signal;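 also: background control marker of the multiplexed CIS panel rather than a real target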
How it was run: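 Internal background marker read-out: RT-PCR/capillary electrophoresis fluorescence of reporter transcripts from transiently transfected HepG2 cells after 24 h chemical exposure. Activity fitted bidirectionally relative to DMSO negative control.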

[5] = molecular target: Hypoxia-inducible factor 1-alpha (Homo sapiens) (UniProt Q16665); experiment: ATG_HIF1a_CIS: Attagene CIS-FACTORIAL HepG2 Assay for human Hypoxia Inducible Factor 1 (HIF1A) (AID 2282951); conditions: HepG2 Attagene cis-factorial HIF1a reporter transcription; actives raise or lower the signal
How it was run: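 Dosed 24 h, transfected HepG2 cells yielded total RNA whose reporter transcripts were RT-PCR-amplified and sized by capillary electrophoresis using fluorescent labelling; DMSO defined baseline, with gain and loss of signal both fitted.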

[6] = molecular target: Hepatocyte nuclear factor 6 (Homo sapiens) (UniProt Q9UBC0); experiment: ATG_HNF6_CIS: Attagene CIS-FACTORIAL HepG2 Assay for human Hepatocyte Nuclear Factor 6 (HNF6) (AID 2282952); conditions: HepG2 Attagene cis-factorial HNF6 reporter transcription; actives raise or lower the signal
How it was run: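 HepG2 cells transiently transfected with cis-element-driven multiplexed reporter units measuring endogenous transcription factor activity. After 24 h exposure, reporter mRNA quantified by RT-PCR, FAM-labelled fragments and capillary electrophoresis; bidirectional fitting versus DMSO.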

[7] = ATG_MRE_CIS: Attagene CIS-FACTORIAL HepG2 Assay for human Metal Responsive Element (MRE) (AID 2282954); conditions: HepG2 MRE cis-reporter transcription, Attagene multiplex; actives raise or lower the signal
How it was run: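 Fluorescent reporter fragments separated by capillary electrophoresis give mRNA induction for the MRE unit after 24 h treatment of transfected HepG2 cells. Endogenous transcription-factor activity is read; DMSO serves as negative control and baseline.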

[8] = ATG_M_06_CIS: Attagene CIS-FACTORIAL HepG2 Assay for M06 Transcription Factor (Internal Marker) (AID 2282950); conditions: HepG2 Attagene CIS-FACTORIAL M06 internal marker reporter; actives raise or lower the signal
How it was run: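 Steps: transfect HepG2 with multiplexed cis-element reporter constructs; dose chemical 24 h; extract RNA with DNase treatment; reverse-transcribe, PCR-amplify, 6-FAM label, HpaI digest; separate fragments by capillary electrophoresis. Activity fitted both directions versus DMSO.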

[9] = molecular target: Heat shock factor protein 1 (Homo sapiens) (UniProt Q00613); experiment: ATG_HSE_CIS: Attagene CIS-FACTORIAL HepG2 Assay for human Heat Shock Transcription Factor 1 (HSE) (AID 2282953); conditions: HepG2 HSE cis-reporter, Attagene RNA transcription; actives raise or lower the signal
How it was run: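 Cells were transfected with cis-element-driven reporter constructs, dosed for 24 h, then total RNA was reverse-transcribed and reporter cDNA amplified, FAM-labelled and digested with HpaI. Fragments were resolved by capillary electrophoresis; gain or loss was fitted against DMSO.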

[10] = ATG_PBREM_CIS: Attagene CIS-FACTORIAL HepG2 Assay for human Phenobarbital-responsive Enhancer Module (PBREM) (AID 2282955); conditions: HepG2 PBREM cis-reporter, Attagene multiplexed transcription; actives raise or lower the signal
How it was run: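 Transfected liver-derived HepG2 cells exposed 24 h; PBREM reporter transcript quantified via RT-PCR and capillary electrophoresis, with activity in either direction referenced to DMSO.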

Measured: AC50

Chain of Hepatocyte nuclear factor 6 (Homo sapiens) (Q9UBC0 whole entry, looked up, the tested form may be a part): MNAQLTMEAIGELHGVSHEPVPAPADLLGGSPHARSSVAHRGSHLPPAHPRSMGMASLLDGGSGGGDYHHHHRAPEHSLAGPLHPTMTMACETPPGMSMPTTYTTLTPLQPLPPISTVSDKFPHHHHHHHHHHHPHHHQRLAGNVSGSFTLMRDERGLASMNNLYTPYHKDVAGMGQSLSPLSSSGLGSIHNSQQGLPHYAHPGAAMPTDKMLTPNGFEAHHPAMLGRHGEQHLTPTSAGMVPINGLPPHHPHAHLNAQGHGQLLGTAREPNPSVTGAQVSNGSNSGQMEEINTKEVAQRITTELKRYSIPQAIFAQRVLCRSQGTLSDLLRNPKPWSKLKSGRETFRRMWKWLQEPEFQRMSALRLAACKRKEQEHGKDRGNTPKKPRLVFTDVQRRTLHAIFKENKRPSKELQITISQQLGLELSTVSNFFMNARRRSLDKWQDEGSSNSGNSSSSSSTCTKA
Chain of Bile acid receptor (Homo sapiens) (Q96RI1 whole entry, looked up): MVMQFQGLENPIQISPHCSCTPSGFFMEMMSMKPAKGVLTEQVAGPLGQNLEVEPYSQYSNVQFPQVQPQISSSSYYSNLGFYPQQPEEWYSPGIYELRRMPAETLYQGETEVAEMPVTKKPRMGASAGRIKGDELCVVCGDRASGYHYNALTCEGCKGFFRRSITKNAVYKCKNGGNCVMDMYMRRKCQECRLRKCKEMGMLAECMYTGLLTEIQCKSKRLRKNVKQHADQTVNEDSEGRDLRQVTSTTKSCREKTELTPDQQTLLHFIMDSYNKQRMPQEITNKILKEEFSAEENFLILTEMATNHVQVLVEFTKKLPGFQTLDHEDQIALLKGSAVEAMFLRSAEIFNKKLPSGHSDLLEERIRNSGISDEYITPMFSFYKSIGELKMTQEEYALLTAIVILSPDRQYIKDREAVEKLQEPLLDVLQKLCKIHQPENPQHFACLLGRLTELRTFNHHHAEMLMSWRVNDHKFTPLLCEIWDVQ
Chain of Hypoxia-inducible factor 1-alpha (Homo sapiens) (Q16665 whole entry, looked up): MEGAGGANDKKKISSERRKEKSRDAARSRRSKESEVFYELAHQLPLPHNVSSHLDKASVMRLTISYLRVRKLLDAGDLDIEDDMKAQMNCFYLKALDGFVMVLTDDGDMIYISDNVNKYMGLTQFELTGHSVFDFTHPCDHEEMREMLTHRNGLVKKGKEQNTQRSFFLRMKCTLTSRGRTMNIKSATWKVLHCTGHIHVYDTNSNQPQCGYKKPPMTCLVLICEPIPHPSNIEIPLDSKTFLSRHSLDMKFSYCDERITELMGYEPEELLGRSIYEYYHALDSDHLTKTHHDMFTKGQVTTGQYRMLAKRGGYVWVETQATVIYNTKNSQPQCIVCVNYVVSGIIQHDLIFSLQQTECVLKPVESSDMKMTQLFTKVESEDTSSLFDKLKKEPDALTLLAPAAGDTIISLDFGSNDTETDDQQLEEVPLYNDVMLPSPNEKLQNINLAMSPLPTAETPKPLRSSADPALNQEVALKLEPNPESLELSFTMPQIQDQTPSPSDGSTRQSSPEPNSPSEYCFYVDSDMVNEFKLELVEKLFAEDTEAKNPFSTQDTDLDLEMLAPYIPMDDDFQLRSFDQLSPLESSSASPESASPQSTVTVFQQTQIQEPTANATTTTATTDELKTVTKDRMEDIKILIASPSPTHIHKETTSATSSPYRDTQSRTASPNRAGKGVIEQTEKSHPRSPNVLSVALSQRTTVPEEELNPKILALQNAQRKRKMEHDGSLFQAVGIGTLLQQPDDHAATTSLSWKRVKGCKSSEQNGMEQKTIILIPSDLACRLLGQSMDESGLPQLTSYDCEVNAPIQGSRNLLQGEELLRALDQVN
Chain of Heat shock factor protein 1 (Homo sapiens) (Q00613 whole entry, looked up, the tested form may be a part): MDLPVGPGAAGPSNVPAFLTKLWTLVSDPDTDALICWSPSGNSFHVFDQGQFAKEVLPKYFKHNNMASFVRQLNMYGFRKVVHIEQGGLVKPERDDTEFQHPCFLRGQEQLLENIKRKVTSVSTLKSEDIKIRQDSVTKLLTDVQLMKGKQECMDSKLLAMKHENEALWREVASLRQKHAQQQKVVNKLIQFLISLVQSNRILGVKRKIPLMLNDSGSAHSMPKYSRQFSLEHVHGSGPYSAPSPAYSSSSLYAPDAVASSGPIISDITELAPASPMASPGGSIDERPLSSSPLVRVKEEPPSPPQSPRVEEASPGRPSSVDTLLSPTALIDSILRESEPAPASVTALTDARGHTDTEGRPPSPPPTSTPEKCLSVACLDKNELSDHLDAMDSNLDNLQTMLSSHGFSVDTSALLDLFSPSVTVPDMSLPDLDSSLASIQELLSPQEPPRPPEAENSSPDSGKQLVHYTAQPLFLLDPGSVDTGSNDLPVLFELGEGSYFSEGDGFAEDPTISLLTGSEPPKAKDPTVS

O=C1c2ccccc2C(=O)N1SC1CCCCC1
inactive: [3] | [5] | [6] | [7]
active: [1] 142 µM | [2] 169 µM | [4] 189 µM

CC(=O)OCCC(C)CC(C)(C)C (stereo unspecified)
not listed: [5]
inactive: all other assays above

CC(=O)O[C@]1(C(C)=O)CC[C@H]2[C@@H]3C[C@H](C)C4=CC(=O)CC[C@]4(C)[C@H]3CC[C@@]21C
inactive: [1] | [2] | [4] | [8] | [6]
active: [3] 67.1 µM | [7] 49.9 µM

CC1(C)CCC(C)(C)c2cc(C(=O)Nc3ccc(C(=O)O)cc3)ccc21
active: [1] 4.75 µM | [3] 100 µM | [5] 55.1 µM | [9] 157 µM | [7] 74.5 µM
inactive: [2] | [4] | [6]

C=CCOC(=O)CCC1CCCCC1
not listed: [9]
inactive: all other assays above

CCCCCCCCCCCCSC
not listed: [8]
inactive: all other assays above

CN(C)CCCN
not listed: [5] | [9]
inactive: all other assays above

O=C(O)Cc1cccc2ccccc12
not listed: [2] | [10]
inactive: all other assays above

N#Cc1ccc(CC(=NNC(=O)Nc2ccc(OC(F)(F)F)cc2)c2cccc(C(F)(F)F)c2)cc1
not listed: [5] | [9]
inactive: all other assays above

CCCc1c(OCCCOc2ccc(OCC(=O)O)cc2)ccc(C(C)=O)c1O
active: [9] 150 µM | [7] 79.2 µM
inactive: [1] | [2] | [3] | [4] | [6]

CC(CCO)CCCC(C)(C)O (stereo unspecified)
not listed: [8]
inactive: all other assays above

COC(=O)C1=C(C)NC(C)=C(C(=O)OCCN(C)Cc2ccccc2)C1c1cccc([N+](=O)[O-])c1 (stereo unspecified)
inactive: [1] | [2] | [4] | [8]
active: [3] 26.2 µM | [9] 54.6 µM | [7] 19.8 µM | [10] 0.238 µM

Clc1cccc(Cl)n1
not listed: [5]
inactive: all other assays above

N#Cc1nc(Cl)c(Cl)c(Cl)c1Cl
inactive: [2] | [4] | [10]
active: [1] 4.18 µM | [3] 2.79 µM | [5] 3.71 µM | [6] 5.48 µM | [9] 5.66 µM | [7] 2.63 µM

Nc1cc([N+](=O)[O-])ccc1Cl
not listed: [9]
inactive: all other assays above

O=C1O[C@@H]2[C@@H](O)[C@H](O)O[C@@H]2[C@H]1O
not listed: [5]
inactive: all other assays above

CCCCNC(=O)NS(=O)(=O)c1ccc(C)cc1
not listed: [5] | [10]
inactive: all other assays above

CCCCCCOC(=O)CC
not listed: [5]
inactive: all other assays above

CCC(O)CO (stereo unspecified)
not listed: [8] | [10]
inactive: all other assays above

Cc1c(N(C)C)c(=O)n(-c2ccccc2)n1C
not listed: [5]
inactive: all other assays above

BrC1CCC(Br)C(Br)CCC(Br)C(Br)CCC1Br (stereo unspecified)
active: [3] 87 µM | [6] 87 µM | [7] 49.2 µM
not listed: [8]
inactive: all other assays above

O=P(c1ccccc1)(c1ccccc1)c1ccccc1
not listed: [2] | [10]
inactive: all other assays above

CC(C)(Oc1ccc(CCNC(=O)c2ccc(Cl)cc2)cc1)C(=O)O
not listed: [5] | [9]
inactive: all other assays above

NCCOCCO
active: [5] 30.2 µM
not listed: [9] | [10]
inactive: all other assays above

CCCCC/C=C/C=C/C=O
active: [1] 144 µM | [5] 100 µM
not listed: [9]
inactive: all other assays above

CN(CCOc1ccc(CC2SC(=O)NC2=O)cc1)c1ccccn1 (stereo unspecified)
active: [10] 66.1 µM
not listed: [2]
inactive: all other assays above

CCCCCCCCCOC(C)=O
not listed: [2]
inactive: all other assays above

CC(CCO)CCc1ccccc1 (stereo unspecified)
not listed: [2] | [10]
inactive: all other assays above

CC(=O)[C@H]1CC[C@H]2[C@@H]3CC=C4C[C@@H](O)CC[C@]4(C)[C@H]3CC[C@]12C
active: [3] 36 µM
not listed: [2]
inactive: all other assays above

CCCCO
inactive: [1] | [3] | [4] | [5] | [6] | [7]

OCC(CO)(CO)COCC(CO)(CO)CO
not listed: [2] | [5]
inactive: all other assays above

Cc1ccc(Nc2ccc(O)c3c2C(=O)c2ccccc2C3=O)cc1
not listed: [2]
inactive: all other assays above

CC1CCC(C(C)CS)CC1S (stereo unspecified)
active: [2] 55 µM | [5] 53.7 µM | [6] 46.8 µM
not listed: [1] | [10]
inactive: all other assays above

CC1=CC(=O)NS(=O)(=O)O1
not listed: [2]
inactive: all other assays above

NC(=O)c1ccccc1Cl
active: [3] 100 µM | [9] 62.7 µM
not listed: [2] | [5]
inactive: all other assays above

CC(=O)/C=C/C1=C(C)CCCC1(C)C
not listed: [2] | [10]
inactive: all other assays above

O=c1[nH]nnc2ccccc12
not listed: [2]
inactive: all other assays above

Sc1nc(S)nc(S)n1
not listed: [2] | [8] | [10]
inactive: all other assays above

COC(=O)c1ccc(C)cc1
not listed: [2] | [10]
inactive: all other assays above

NCCCN1CCOCC1
not listed: [2]
inactive: all other assays above

O=C1NC(=O)c2ccccc21
not listed: [2] | [8]
inactive: all other assays above

NNc1nc(-c2ccc(N)cc2)cs1
not listed: [2]
inactive: all other assays above

C=C(C)C(=O)OCc1ccccc1
not listed: [2] | [9]
inactive: all other assays above

Clc1ccc(Cl)c(Cl)c1Cl
not listed: [2]
inactive: all other assays above

CCCCCCCCCCCCCC(=O)O
not listed: [2] | [9] | [10]
inactive: all other assays above

CC(C)=CCC[C@H](C)CC=O
inactive: [1] | [3] | [4] | [8] | [6] | [7]

CC(C)(C)C(=O)c1ccccc1
not listed: [2]
inactive: all other assays above

Cc1ccc(C=O)cc1
not listed: [2] | [10]
inactive: all other assays above

C=CC(=O)NCOCC(C)C
not listed: [2] | [10]
inactive: all other assays above

c1ccc2sc(SN(C3CCCCC3)C3CCCCC3)nc2c1
not listed: [2]
inactive: all other assays above

c1ccc(CCCc2ccccn2)cc1
active: [7] 81.5 µM | [10] 67 µM
not listed: [2]
inactive: all other assays above

CCN(CC)c1ccc2c(-c3ccccc3C(=O)O)c3ccc(=[N+](CC)CC)cc-3oc2c1
inactive: [4] | [6]
active: [1] 70.4 µM | [3] 59.9 µM | [5] 154 µM | [7] 156 µM

CNC(=O)Oc1ccc2c(c1)[C@]1(C)CCN(C)[C@@H]1N2C
not listed: [2] | [5]
inactive: all other assays above

CC(=O)C=CC1=C(C)CCCC1(C)C
not listed: [2] | [10]
inactive: all other assays above

COc1ccc(OC)c(OC)c1
not listed: [2]
inactive: all other assays above

Clc1nc(C(Cl)(Cl)Cl)c(Cl)c(Cl)c1Cl
inactive: [4] | [8] | [5] | [10]
active: [1] 22.6 µM | [3] 62.7 µM | [6] 49.9 µM | [9] 53.9 µM | [7] 54.4 µM

CNCCO
not listed: [2] | [10]
inactive: all other assays above
